# Compounds with a hit are over-represented: about 1.2% of the library has one in this group of screens.
# uPA surface inh: qHTS for Inhibitors of Cell Surface uPA Generation; cell surface uPA generation assay, qHTS; Potency, µM (titrated, usually from 38.3 µM), inactives show top-dose activity change, negative = inhibition, most hits filed as inhibitors; 330,000 compounds, 0.31% hits; active = well fitted inhibition curve with a large enough effect; inconclusive = small, poorly fitted or top-dose-only effect; inactive = no such curve, though single readings can be large or run the other way; tested in mouse RAW 264.7 cells; also: potency is read from the fitted curve at half-maximal effect; % is scaled to controls: 0 for no effect and ±100 for the full control effect; nearly all actives have a fitted effect of over 55% in size
# CCT chaperon mod: High-Throughput Screening for Modulators of Cytosolic Chaperonin Activity | purified chaperonin ATPase assay, HTRF ADP detection, 30 min | 360,000 compounds, 0.3% hits | AID 651819, 2012 | activity change, % (no concentration beside the values), hits read low; in the data active = activity change below about -30%; also: % is scaled to controls: 0 for no effect and ±100 for the full control effect
#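 TRiC at 40 or 20 nM final (batch-dependent) in 30 mM Tris pH 7.4, 100 mM KCl, 5 mM MgCl2, 1 mM DTT, with compound at single 76 uM and 10 uM ATP, 30 min at 37 deg C. ADP detected by HTRF Transcreener, 665/615 ratio.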
# Mm-Cpn inhibitor: Inhibitors of TCP-1 ring complex (TRiC) of Methanococcus maripaludis (MmCpn): qHTS; purified Mm-Cpn ATPase, ADP Transcreener TR-FRET; 330,000 compounds, 0.031% hits; Chaperonin Mm-Cpn (Methanococcus maripaludis); Potency, µM (doses to about 76.9 µM), inactives show at the highest dose activity, negative = inhibition, usual class: inhibitors; active = well fitted inhibition curve with a large enough effect; inconclusive = small, poorly fitted or top-dose-only effect; also: potency is read from the fitted curve at half-maximal effect; % is scaled to controls: 0 for no effect and ±100 for the full control effect; nearly all actives have a fitted effect of over 80% in size
#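 Measured: ADP formation by purified Mm-CPN. Conditions: 25 nM protein, 10 uM ATP, Tris pH 7.4 with Mg2+, K+ and DTT, 37°C for 30 min. Detection: Transcreener HTRF after 30 min at room temperature.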
# TSHR antagonist: Antagonists of the Thyroid Stimulating Hormone Receptor: HTS campaign. Thyrotropin receptor (Homo sapiens), P16473. TSHR-expressing cells, TSH-stimulated cAMP HTRF, 2 h; hits give low values. activity change, negative = inhibition, % at 11.5 µM. 330,000 compounds, 0.2% hits. AID 504810, 2011;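 active = activity change below a set negative limit, meaning inhibition stronger than a set level, cut at about -70% in these data; inconclusive = activity change between two set negative limits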; also: % is scaled to controls: 0 for no effect and ±100 for the full control effect
#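 Cell-based HTRF cAMP assay; TSHR cells + compound, TSH EC80 (4nM final), 2 h, 37 deg C. Lysis with anti-cAMP cryptate and cAMP-d2, 30 min RT, read 665/620 nm.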
# gsp antag: qHTS for Antagonists of gsp, the Etiologic Mutation Responsible for Fibrous Dysplasia/McCune-Albright Syndrome: qHTS; AID 624288, 2012; gsp-mutant cells, cAMP HTRF, 30 min; 340,000 compounds, 0.4% hits; Potency, µM (series often up to 76.9 µM), inactives show at the top dose activity change, negative = inhibition, most hits filed as inhibitors; calls by dose curve; cell line not stated here;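 also: intracellular cAMP measured with PDE inhibitor Ro 20-1724 present during compound exposure; potency is read from the fitted curve at half-maximal effect; % is scaled to controls: 0 for no effect and ±100 for the full control effect; nearly all actives have a fitted effect of over 65% in size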
#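 Cells, 2000/well, grown 16–24 h in DMEM 10% FBS with 0.5 mg/ml G418, then compounds plus […] (300 uM addition stock), 30 min at 37C. cAMP read by HTRF (cAMP-d2 and anti-cAMP antibody-K in lysis buffer) after 30 min RT.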
# gsp agonist: qHTS for Agonist of gsp, the Etiologic Mutation Responsible for Fibrous Dysplasia/McCune-Albright Syndrome: qHTS; AID 624287, 2012; Potency, µM (series often up to 76.9 µM), for the others: at the highest dose activation (cAMP increase), usual class: activators; gsp mutant cells, cAMP HTRF, 30 min; 340,000 compounds, 0.13% hits; active = well fitted activation curve with a large enough effect; inconclusive = small, poorly fitted or top-dose-only effect, or another doubt; inactive = no such curve, though single readings can be large or run the other way; cell line not stated here;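 also: phosphodiesterase inhibitor Ro 20-1724 added with compounds to block cAMP breakdown; potency is read from the fitted curve at half-maximal effect; nearly all actives have a fitted effect of over 60% in size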
#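 Cells in DMEM/10% FBS with G418 were pretreated with compounds in DMSO plus […] (300 uM stock) for 30 min at 37C. cAMP was measured by HTRF (cAMP-d2 plus anti-cAMP antibody-K) after 30 min at room temperature.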
# Active calls of the source: *; ? = inconclusive; nt = not tested or not shown; [ ] = dose if it differs, or a comment.
SMILES,uPA surface inh,CCT chaperon mod,Mm-Cpn inhibitor,TSHR antagonist,gsp antag,gsp agonist
CCc1c(C(=O)Nc2cc(C)cc(C)c2)[nH]c(C)c1C(C)=O,-4%,-4,1%,-11,35µM*,-7%
CSc1ccccc1OCc1cc(C(=O)NCCC2CCCCO2)no1 (centres undefined),5%,1,2%,-21,-3%,-10%
CN1CCCN(C(=O)c2cc(-c3cccc4ccccc34)nc3ccccc23)CC1,-5%,-5,-1%,-77*,0%,-5%[15.4 µM]
CC1CCCCC1NC(=O)CCn1c(=O)sc2ccccc21 (centres undefined),12%,-1,3%,-10,9%,-20%
O=C(c1ccc([N+](=O)[O-])o1)N1CCc2ccccc2C1,7.1µM*,0,0%,-1,3%,20%
CCCc1ccc(-c2cc(C(=O)NC3=NCCS3)c3ccccc3n2)cc1,-8%,-23,2%,1,-5%,?
O=C(CCc1ccc(S(=O)(=O)N2CCOCC2)cc1)Nc1nccs1,2%,-6,0%,-3,7%,-39%
Cc1ccc(N(CC(=O)Nc2ccc(-c3nc4ccc(C)cc4s3)cc2)S(C)(=O)=O)cc1,-4%,-40*,?,13,-4%[15.4 µM],9%
COc1ccc(-n2c(=S)[nH]c3cc(C(=O)NCc4ccc(F)cc4)ccc3c2=O)c(OC)c1,-16%,-2,-3%,0,25µM*,7%[15.4 µM]
Cc1cc(C(=O)O)ccc1N/C=C1\CCCC(C)C1=O (centres undefined),-5%,-2,1%,-19,-8%,-25%
C#CCOCCOCCOCCNc1nc(N2CCN(C(=O)[C@H](CCC(=O)O)n3cc(CN)nn3)CC2)nc(N2CCN(C(=O)[C@H](CCC(=O)O)n3cc([C@@H](N)[C@H](C)CC)nn3)CC2)n1,7%,-33*,0%,7,7%,nt
Cc1cccc(-n2ncc3c(N4CCOCC4)ncnc32)c1,0.79µM*,1,0%,14,-12%,13%
CN(C)c1ccc(N=Cc2ccco2)cc1,nt,-1,?,-74*,?,27%
CSc1ccc(/C=N/NC(=O)C[n+]2ccccc2)cc1,4%,-2,0%,7,4%,20µM*
O=[N+]([O-])c1cc(Br)c(O)c(C=Nc2ccc(N3CCOCC3)cc2)c1,-3%,1,-28%,-86*,-50%,-10%
CNc1cncc(-c2cc(OC)ccc2OC)n1,nt,-1,nt,nt,nt,nt
COC(=O)c1ccc(C(=O)NC2CCCc3c2cnn3-c2ccccc2F)nc1 (centres undefined),?,-2,-1%,9,5%,3%
COC(=O)CSCc1nc2ccccc2[nH]c1=O,-4%,-33*,-3%,24,4%,20%
CC1(C(=O)NS(=O)(=O)c2ccc(Cl)cc2)CCN1C(=O)Cc1ccc(-c2ccccc2)cc1 (centres undefined),nt,1,nt,nt,nt,nt
O=C(CC1CCCCC1)Nc1nc2ccccc2s1,-2%,-4,0%,-3,-1%,-8%[15.4 µM]
COc1ccc(-n2c(=S)[nH]c3cc(C(=O)Nc4ccc(F)cc4)ccc3c2=O)c(OC)c1,-19%,2,-1%,-6,40µM*,5%
O=C(N/N=C\c1c(O)ccc2ccccc12)c1ccc(O)cc1,?,1,1%,-9,-4%,-7%
CCOC(=O)N1CCN(C(=O)c2ccc3c(c2)N(C)C(=O)/C(=C\c2ccc(OCC)c(OC)c2)S3)CC1,-11%,0,-2%,16,-10%,-1%

# High-throughput results as filed in PubChem BioAssay.
